An excerpt weighted towards active compounds, which were near 1.8% of everything screened.
CFTR F508del cor = correctors of CFTR F508del function in bronchial epithelial cells; CFBE cells, YFP halide quenching; stimulated with forskolin plus potentiator P3; % fluorescence drop versus neutral controls; 350,000 compounds, 0.36% hits; activity (quench increase), % at 7.58 µM; AID 720511;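 active = mean added fluorescence quench of at least 8% versus neutral control, with both replicates also reaching 8%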;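 note: cells transiently co-express mutant CFTR-F508del with the halide-sensitive YFP; corrector assay measuring rescue of mutant channel to the surface after 24 h compound exposure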
LGR2 inh = blocks bursicon-induced cAMP signaling via Drosophila LGR2 | HEK293 LGR2, CRE-luciferase, bursicon-stimulated, 4 h | inhibition, % at 9.99 µM | 380,000 compounds, 0.35% hits;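 active = drop in luminescence signal, shown as inhibition above about 50% in the replicate tests, limit read from the data, passing the limit was not always enough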;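 note: agonist challenge used bursicon conditioned medium at about half maximal strength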
GSIS activator = primary screen for activators of insulin secretion dependent on glucose, INS-1E cells, GLuc reporter luminescence. activation, % at 16.6 µM. 370,000 compounds, 0.61% hits. AID 743287. INS-1E GLuc reporter insulin secretion, 2-3 h;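 active = lowest replicate activation of at least 40%, so every replicate reaches that level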;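 note: 0% = median of neutral control wells and 100% = median of IBMX positive control wells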
RAD54 inh = RAD54 (human) branch migration inhibition; Q92698; RAD54 Holliday junction branch migration, FAM/BHQ fluorescence; inhibition, % at 10.4 µM; 360,000 compounds, 0.14% hits; AID 602329;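 active = mean normalized replicate activity at least 40 and at least half of replicates scoring 40 or more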;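 note: 0% = median of neutral control wells and 100% = median of positive control wells; inhibitors cause a drop in the FAM fluorescence signal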
RAD52 anneal inh = inhibitors of human RAD52 DNA annealing; 360,000 compounds, 0.46% hits; P43351; inhibition, % at 18.7 µM; recombinant RAD52 DNA annealing, FRET fluorescence; AID 651710;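 active = every replicate showing at least 50% inhibition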
Target sequence (P43351 whole entry, looked up): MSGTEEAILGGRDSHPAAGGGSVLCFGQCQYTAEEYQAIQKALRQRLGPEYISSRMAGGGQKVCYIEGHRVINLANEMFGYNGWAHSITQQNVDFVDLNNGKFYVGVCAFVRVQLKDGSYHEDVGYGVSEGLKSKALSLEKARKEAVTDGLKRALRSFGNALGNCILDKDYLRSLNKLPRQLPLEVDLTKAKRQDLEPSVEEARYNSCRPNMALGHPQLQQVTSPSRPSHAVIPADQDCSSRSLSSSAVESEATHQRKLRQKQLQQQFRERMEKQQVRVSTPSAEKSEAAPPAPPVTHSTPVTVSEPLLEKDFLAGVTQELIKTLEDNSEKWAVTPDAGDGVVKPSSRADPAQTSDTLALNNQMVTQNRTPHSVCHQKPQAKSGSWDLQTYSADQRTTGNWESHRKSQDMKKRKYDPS
EWS-Fli block = EWS/Fli transcriptional activity inhibition. inhibition, % at 12.6 µM. A673 NR0B1-luciferase reporter, viability-normalised. AID 651661. 350,000 compounds, 0.67% hits;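 active = mean inhibition of at least 50% after viability correction, with every replicate also passing that limit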;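 note: firefly luciferase signal divided by Alamar Blue viability fluorescence both relative to DMSO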
DNA binding = binds DNA, flagging false Rad54 inhibitor hits. 460 compounds, 8% hits. AID 651673. AC50, µM (series often up to 35 µM), inactives show at the highest dose activity change, negative = DNA binding. Acridine orange-DNA displacement, fluorescence polarization, 20 min. shares compounds with RAD54 inh;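 active = signal drop giving an AC50 within twice the top valid tested concentration of each sample, actives reach about 35 µM in these data; inactive = activity opposite to expected, plus the rest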;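 note: polarization loss reports compound binding to salmon sperm DNA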
Starred values were filed as active, the others as inactive.

For CC=Cc1ccc2n(c1=O)C[C@@H]1[C@@H](CO)[C@H](C(=O)N(C)C)N[C@H]21 (mixture of isomers) the results were CFTR F508del cor 0.7, LGR2 inh 13.4, GSIS activator 11.2, RAD54 inh -4.7, RAD52 anneal inh -1.6 and EWS-Fli block -2.3.
For CCC1(CC)C(=O)N(C)C(=O)NC1=NC the results were CFTR F508del cor -1.1, LGR2 inh -3.1, RAD52 anneal inh -8.2 and EWS-Fli block 9.0.
Screening CCOC(=O)c1cncn1[C@@H](C)c1ccccc1 returned CFTR F508del cor 8.9*, LGR2 inh 9.7, RAD54 inh 6.9, RAD52 anneal inh 3.5 and EWS-Fli block 0.7.
For C=CCN1C(=O)/C(=C/c2ccc(N3CCOCC3)o2)C(=O)NC1=S the results were LGR2 inh 1.3, GSIS activator -10.3 and RAD54 inh -55.8.
Screening CC(=O)OC1(C)CC(C)C(=O)C(C(O)CC2CC(=O)NC(=O)C2)C1 (centres undefined) returned CFTR F508del cor -7.4, RAD54 inh 8.3, RAD52 anneal inh 2.1 and EWS-Fli block 43.3.
Screening COc1ccc2c(c1)[nH]c1c(C)nccc12 returned CFTR F508del cor -3.0, LGR2 inh 34.7, RAD54 inh 71.2*, RAD52 anneal inh 29.3, EWS-Fli block 16.4 and DNA binding -15.1%.
Screening O=C1NC(=O)C(=Cc2ccc(N3CCN(C(=O)c4ccccc4)CC3)c([N+](=O)[O-])c2)C(=O)N1 returned LGR2 inh 5.3, GSIS activator -7.4, RAD52 anneal inh -10.8 and EWS-Fli block 7.8.
For Cc1nn(Cc2ccc(Cl)cc2Cl)c(Cl)c1C(=O)Nc1ccc(OC(F)F)cc1 the results were LGR2 inh 6.2, GSIS activator 70.6* and RAD54 inh -4.8.
Screening CC=Cc1ccc2n(c1=O)C[C@@H]1[C@@H](CO)[C@H](C(=O)OC)[C@H]2N1S(=O)(=O)c1ccccc1C (mixture of isomers) returned CFTR F508del cor -1.5, LGR2 inh -9.8, GSIS activator 1.8, RAD54 inh -3.4, RAD52 anneal inh 56.1* and EWS-Fli block 18.7.
`CN1C(=O)NC(=O)C2(CCCC2)C1=O` gave CFTR F508del cor 10.3*, LGR2 inh -4.0, GSIS activator -3.9, RAD54 inh -2.4, RAD52 anneal inh -14.9 and EWS-Fli block 0.7.
For COc1cccc(NC(=O)[C@@H](NC(=O)N2C[C@H]3C[C@@H](C2)c2cccc(=O)n2C3)C(C)C)c1 the results were CFTR F508del cor 2.0, LGR2 inh 1.6, GSIS activator -0.7, RAD54 inh 8.6, RAD52 anneal inh -10.5 and EWS-Fli block 9.4.
O=C(Cc1cc(=O)oc2cc(O)ccc12)NN=Cc1ccc(N(CCCl)CCCl)cc1 was read as CFTR F508del cor -2.6, LGR2 inh 26.4, RAD54 inh 4.4, RAD52 anneal inh -12.9 and EWS-Fli block 27.3.
CCOC(=O)CC1=C(C(=O)OCC)C2(C(=O)Nc3ccccc32)C(C#N)=C(N)O1 (centres undefined) was read as RAD54 inh -8.0.
C#CCCC[C@@H]1OC(=O)CNC(=O)C([C@@H](C)CC)NC(=O)[C@@H]2CCCN2C(=O)C([C@@H](C)CC)OC(=O)[C@H](Cc2ccccc2)N(C)C(=O)[C@H](C(C)C)NC(=O)C1(C)C (some centres undefined) was read as CFTR F508del cor -3.8, LGR2 inh 9.5, GSIS activator -23.1, RAD54 inh 4.1, RAD52 anneal inh -5.1 and EWS-Fli block 7.0.
Screening COc1c2c(cc3c1OCO3)CCN(C)C2 returned CFTR F508del cor -15.5, LGR2 inh 1.3, GSIS activator -9.5, RAD54 inh -9.6, RAD52 anneal inh -8.0 and EWS-Fli block -16.2.
`COc1cc(-c2ccc(N)c(OC)c2)ccc1N` gave CFTR F508del cor 0.9, LGR2 inh 18.1, GSIS activator 13.8, RAD54 inh -1.6, RAD52 anneal inh -6.3 and EWS-Fli block 24.4.
For Cc1nn(Cc2ccc(Cl)cc2Cl)c(Cl)c1C(=O)O the results were CFTR F508del cor -2.1, LGR2 inh -10.9, GSIS activator 13.3, RAD52 anneal inh -13.5 and EWS-Fli block -4.4.
Screening C[C@@H]1C[C@@H]([C@H](O)CC2CC(=O)NC(=O)C2)C(=O)[C@@H](C)C1 returned CFTR F508del cor -3.3, LGR2 inh 78.6*, GSIS activator -36.4, RAD54 inh 4.3, RAD52 anneal inh -11.8 and EWS-Fli block 42.4.
Cc1ncc(C(=O)O)n1C(C)c1ccccc1 (centres undefined) was read as CFTR F508del cor -2.5, LGR2 inh 12.5, GSIS activator 7.9, RAD54 inh 2.4, RAD52 anneal inh -10.1 and EWS-Fli block 3.8.
For O=C1NC(=O)C(=Cc2ccc(N3CCOCC3)o2)C(=O)N1 the results were CFTR F508del cor 9.2*, LGR2 inh -2.6, GSIS activator -13.6, RAD52 anneal inh -163.5 and EWS-Fli block -11.6.
Screening CC(C)OP(=O)(OC(C)C)C(O)c1cccnc1 (centres undefined) returned LGR2 inh 7.7, GSIS activator 3.7 and RAD54 inh 1.5.
CCC(C)C1NC(=O)C(NC(=O)C(CC(C)C)N(C)C(=O)C2CCCN2C(=O)C(C)O)C(C)OC(=O)C(Cc2ccc(OC)cc2)N(C)C(=O)C2CCCN2C(=O)C(CC(C)C)NC(=O)[C@H](C)C(=O)[C@H](C(C)C)OC(=O)CC1O (some centres undefined) was read as CFTR F508del cor -8.9, LGR2 inh 101.3*, GSIS activator -19.3, RAD52 anneal inh 0.1 and EWS-Fli block 71.7*.
CCOP(=O)(Cc1ccc(C(=O)CC)o1)OCC was read as CFTR F508del cor -0.3, LGR2 inh 5.1, GSIS activator -7.5, RAD54 inh -3.4, RAD52 anneal inh -1.9 and EWS-Fli block -7.8.
Screening COc1cc2c(cc1O)C[C@H]1NCCc3cc4c(c-2c31)OCO4 returned CFTR F508del cor 5.5, LGR2 inh 12.3, GSIS activator 18.2, RAD54 inh 21.0, RAD52 anneal inh 89.0* and EWS-Fli block 19.6.
CC(C)c1cc(Br)c(NC(=O)Nc2cccnc2)c(Br)c1 was read as CFTR F508del cor 1.5, LGR2 inh -1.8, GSIS activator 114.5*, RAD54 inh -5.3, RAD52 anneal inh -9.2 and EWS-Fli block 18.7.
`CCCc1nnc(NC(=O)CCC(=O)N2CCC3(CC2)OCCO3)s1` gave CFTR F508del cor 1.1, LGR2 inh 2.8, GSIS activator -0.9, RAD52 anneal inh -9.0 and EWS-Fli block -9.6.
